Measured values as given in PubChem BioAssay AID1159580 (chemical genetic matrix, 2015).
Where “and” joins values, the source holds several entries; their conditions need not be identical. Identical values can stand only once. Among all 5,500 compounds or so, about 2,000 (36%) were called active. Not shown: some 18% with an inconclusive outcome. Rule as the data show it: active = normalized growth mostly below about 0.91 (no sharp cut-off); inconclusive = no clear call, values can overlap the other calls; inactive = mostly above about 0.92. The list shows a part of the results.

Assay: chemical genetic growth profiling, strain panel (AID 1159580);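 also: tested at 20 µM; growth read once vehicle control cultures reached saturation at 30 °C; 1 = growth at the plate median or of vehicle wells; lower values mean less growth of the strain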
Conditions: S. cerevisiae deletion strains, growth OD

Measured: normalized growth

COC(=O)C[C@H]1C2(C)CC34OC5(C)O[C@@]6([C@H](OC(C)=O)C(OC(C)=O)[C@]7(C)C(/C(=C(/O)C(C)C)C(=O)O[C@H]7c7ccoc7)[C@@]6(O5)[C@H](OC(C)=O)[C@@]3(O)C2OC(=O)C(C)C)[C@]14C (stereo partly drawn)
inactive: locus YAL021C, strain ccr4, active compounds read low 1.01 | locus YAL026C, strain drs2, active compounds read low 0.995 | locus YAL030W, strain snc1, active compounds read low 0.997 | locus YBL061C, strain skt5, active compounds read low 1.01 | locus YBR009C, strain hhf1, active compounds read low 1.01 | locus YBR021W, strain FUR4, active compounds read low 1.06 | locus YBR023C, strain chs3, active compounds read low 1 | locus YBR171W, strain sec66, active compounds read low 0.994 | locus YBR229C, strain ROT2, active compounds read low 0.955 | locus YBR231C, strain swc5, active compounds read low 1 | locus YBR279W, strain paf1, active compounds read low 0.996 | locus YCL011C, strain gbp2, active compounds read low 0.989 | locus YCL016C, strain dcc1, active compounds read low 1.02 | locus YCL029C, strain bik1, active compounds read low 1.01 | locus YCL061C, strain MRC1, active compounds read low 1 | locus YCL069W, strain vba3, active compounds read low 0.998 | locus YCR088W, strain abp1, active compounds read low 0.992 | locus YDL005C, strain med2, active compounds read low 0.982 | locus YDL035C, strain GPR1, active compounds read low 0.976 | locus YDL040C, strain nat1, active compounds read low 0.978 | locus YDL074C, strain BRE1, active compounds read low 0.986 | locus YDL101C, strain DUN1, active compounds read low 1 | locus YDL134C, strain PPH21, active compounds read low 1.02 | locus YDL185W, strain tfp1, active compounds read low 0.956 | locus YDL192W, strain arf1, active compounds read low 0.986 | locus YDR001C, strain nth1, active compounds read low 1 | locus YDR069C, strain doa4, active compounds read low 1 | locus YDR101C, strain arx1, active compounds read low 1 | locus YDR137W, strain rgp1, active compounds read low 0.953 | locus YDR159W, strain sac3, active compounds read low 0.975 | locus YDR162C, strain NBP2, active compounds read low 0.973 | locus YDR195W, strain ref2 0.959 | locus YDR297W, strain sur2, active compounds read low 1.02 | locus YDR318W, strain mcm21, active compounds read low 0.994 | locus YDR334W, strain swr1, active compounds read low 0.991 | locus YDR335W, strain msn5, active compounds read low 0.993 | locus YDR388W, active compounds read low 0.994 | locus YDR392W, strain spt3, active compounds read low 1.05 | locus YDR502C, strain sam2, active compounds read low 1.03 | locus YEL003W, strain gim4, active compounds read low 0.995 | locus YEL037C, strain rad23, active compounds read low 0.997 | locus YEL061C, strain CIN8 (second series), active compounds read low 0.994 | locus YEL061C, strain CIN8, active compounds read low 1 | locus YER015W, strain faa2, active compounds read low 1.01 | locus YER016W, strain bim1, active compounds read low 0.981 | locus YER110C, active compounds read low 0.992 | locus YER111C, strain swi4, active compounds read low 0.985 | locus YER155C, strain BEM2 (second series), active compounds read low 1.01 | locus YER155C, strain BEM2, active compounds read low 1.01 | locus YER167W, strain BCK2, active compounds read low 0.99 | locus YFR010W, strain ubp6, active compounds read low 0.982 | locus YGL078C, strain dbp3, active compounds read low 0.98 | locus YGL086W, strain mad1, active compounds read low 1.01 | locus YGL167C, strain pmr1, active compounds read low 0.995 | locus YGL173C, strain kem1, active compounds read low 0.997 | locus YGL227W, strain vid30, active compounds read low 0.987 | locus YGL240W, strain doc1, active compounds read low 0.975 | locus YGL248W, strain PDE1, active compounds read low 0.997 | locus YGL253W, strain hxk2, active compounds read low 0.975 | locus YGR078C, strain PAC10, active compounds read low 1 | locus YGR135W, strain pre9, active compounds read low 1.06 | locus YGR252W, strain gcn5, active compounds read low 1.04 | locus YHR013C, strain ard1, active compounds read low 1 | locus YHR027C, strain rpn1, active compounds read low 1.02 | locus YHR030C, strain SLT2, active compounds read low 0.947 | locus YHR079C, strain IRE1 (second series), active compounds read low 0.997 | locus YHR079C, strain IRE1, active compounds read low 0.983 | locus YHR094C, strain hxt1, active compounds read low 0.998 | locus YHR129C, strain ARP1, active compounds read low 1 | locus YHR142W, strain chs7, active compounds read low 1 | locus YHR200W, strain rpn10, active compounds read low 0.996 | locus YIL066C, strain RNR3, active compounds read low 0.963 | locus YIL073C, strain SPO22, active compounds read low 0.966 | locus YIL125W, strain kgd1, active compounds read low 1 | locus YIR030C, strain dcg1, active compounds read low 1 | locus YJL092W, strain hpr5, active compounds read low 0.997 | locus YJL095W, strain BCK1 (second series), active compounds read low 1 | locus YJL095W, strain BCK1, active compounds read low 1.02 and 0.966 | locus YJL115W, strain asf1, active compounds read low 0.989 | locus YJL129C, strain trk1, active compounds read low 0.975 | locus YJL134W, strain LCB3, active compounds read low 0.994 | locus YJL154C, strain vps35, active compounds read low 1 | locus YJL164C, strain tpk1, active compounds read low 1.01 | locus YJL166W, strain qcr8, active compounds read low 0.983 | locus YJL168C, strain set2, active compounds read low 1.01 | locus YJL187C, strain SWE1 (second series), active compounds read low 1.01 | locus YJL187C, strain SWE1, active compounds read low 1.01 | locus YJR066W, strain TOR1, active compounds read low 0.928 | locus YJR075W, strain HOC1, active compounds read low 1.02 | locus YKL009W, strain mrt4, active compounds read low 0.979 | locus YKL068W, active compounds read low 0.986 | locus YKL160W, strain elf1, active compounds read low 1.01 | locus YKR001C, strain vps1, active compounds read low 1 | locus YKR026C, strain gcn3, active compounds read low 0.995 | locus YKR091W, strain srl3, active compounds read low 0.996 | locus YLL001W, strain dnm1, active compounds read low 1.02 | locus YLL026W, active compounds read low 0.987 | locus YLL041C, strain sdh2, active compounds read low 0.988 | locus YLR027C, strain aat2, active compounds read low 1 | locus YLR039C, strain RIC1, active compounds read low 0.863 | locus YLR058C, strain SHM2, active compounds read low 0.987 | locus YLR102C, strain apc9, active compounds read low 1 | locus YLR113W, strain HOG1, active compounds read low 1.01 | locus YLR221C, strain rsa3, active compounds read low 0.992 | locus YLR258W, strain gsy2, active compounds read low 1.01 | locus YLR262C, strain YPT6 (second series), active compounds read low 0.924 | locus YLR268W, strain sec22, active compounds read low 0.986 | locus YLR320W, strain mms22, active compounds read low 0.988 | locus YLR342W, strain FKS1, active compounds read low 0.996 | locus YLR357W, strain rsc2, active compounds read low 0.997 | locus YLR370C, strain arc18, active compounds read low 0.99 | locus YLR371W, strain rom2, active compounds read low 0.99 | locus YLR384C, strain iki3, active compounds read low 0.994 | locus YLR418C, strain cdc73, active compounds read low 1.07 | locus YML016C, strain PPZ1, active compounds read low 0.995 | locus YML032C, strain rad52, active compounds read low 0.982 | locus YML120C, strain ndi1, active compounds read low 0.995 | locus YML124C, strain tub3, active compounds read low 1.01 | locus YMR058W, strain fet3, active compounds read low 1.01 | locus YMR078C, strain ctf18, active compounds read low 0.998 | locus YMR125W, strain sto1, active compounds read low 1.01 | locus YMR129W, active compounds read low 0.997 | locus YMR205C, strain PFK2, active compounds read low 0.992 | locus YMR223W, strain ubp8, active compounds read low 1.02 | locus YMR231W, strain pep5, active compounds read low 0.957 | locus YMR263W, strain SAP30, active compounds read low 0.992 | locus YMR307W, strain GAS1, active compounds read low 0.926 | locus YNL067W, strain RPL9B, active compounds read low 1.02 | locus YNL071W, strain lat1, active compounds read low 0.998 | locus YNL153C, strain GIM3, active compounds read low 1.02 | locus YNL183C, strain NPR1, active compounds read low 0.954 | locus YNL209W, strain ssb2, active compounds read low 0.994 | locus YNL233W, strain BNI4, active compounds read low 1.04 | locus YNL248C, strain rpa49, active compounds read low 0.989 | locus YNL250W, strain rad50, active compounds read low 0.987 | locus YNL271C, strain bni1, active compounds read low 0.999 | locus YNL298W, strain CLA4, active compounds read low 0.994 | locus YNL307C, strain MCK1, active compounds read low 1.01 | locus YNL322C, strain KRE1 (second series), active compounds read low 0.982 | locus YNR049C, strain mso1, active compounds read low 0.994 | locus YNR052C, strain pop2, active compounds read low 1.02 | locus YOL012C, strain htz1 1.3 | locus YOL147C, strain pex11, active compounds read low 1.01 | locus YOR001W, strain rrp6, active compounds read low 0.947 | locus YOR061W, strain CKA2, active compounds read low 0.962 | locus YOR069W, strain VPS5, active compounds read low 1 | locus YOR070C, strain gyp1, active compounds read low 0.987 | locus YOR080W, strain dia2, active compounds read low 0.977 | locus YOR083W, strain WHI5, active compounds read low 1.02 | locus YOR106W, strain vam3, active compounds read low 1.01 | locus YOR136W, strain idh2, active compounds read low 1 | locus YOR144C, strain elg1, active compounds read low 1 | locus YOR184W, strain ser1, active compounds read low 0.987 | locus YOR231W, strain MKK1, active compounds read low 0.981 | locus YOR265W, strain rbl2, active compounds read low 0.994 | locus YOR270C, strain vph1, active compounds read low 0.87 | locus YOR290C, strain snf2, active compounds read low 0.979 | locus YOR316C, strain cot1, active compounds read low 1.01 | locus YPL051W, strain arl3, active compounds read low 0.999 | locus YPL078C, strain atp4, active compounds read low 1.01 | locus YPL106C, strain sse1, active compounds read low 1.06 | locus YPL240C, strain hsp82, active compounds read low 0.99 | locus YPL256C, strain CLN2, active compounds read low 0.98 | locus YPR119W, strain clb2, active compounds read low 0.997 | locus YPR141C, strain kar3, active compounds read low 0.969 | locus YPR163C, strain tif3, active compounds read low 1.01 | locus YPR167C, strain met16, active compounds read low 0.993 | strain wtn01, active compounds read low 1
